Results filed as inconclusive are left out. The source made the active and inactive calls. How the source made its calls, unless noted: active means hit-call score of the fitted dose curve at least 0.9, where 1 is the maximum; inconclusive means response in the unintended direction; inactive means score below 0.9.

The target of test [1] is bovine Gamma-Aminobutyric Acid Type A Receptor Agonist (GABAR Agonist), GABRA1 (gene 780973) (UniProt P08219). The experiment in a line: NVS_LGIC_bGABAR_Agonist: NovaScreen (NVS) Ligand-Gated Ion Channel Assay for bovine Gamma-Aminobutyric Acid Type A Receptor Agonist (GABAR Agonist) (AID 2283338). In a few lines: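 Radioligand binding to bovine cerebellar membranes in agonist format, read by filter-based scintillation counting after 1 h. Primary screen in duplicate at 25 uM, with actives followed in concentration series. Gain of signal versus DMSO.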

Test [2] deals with Estrogen receptor (Homo sapiens) (UniProt P03372). The experiment in a line: OT_ER_ERaERa_1440: Odyssey Thera (OT) 24-hour HEK293T Protein-Complementation Assay for Estrogen Receptor-alpha/-alpha Homodimer (AID 2283349).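 Further: hits raise fluorescence above DMSO for agonists and antagonists alike.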 In a few lines: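 Cells (HEK293T) carrying the fragment-tagged ERα LBD (aa 310-547) pair are treated with chemical for 24 hours. Nuclear and/or cytoplasmic fluorescence is then quantified on a laser scanning cytometer. Activity is scored as signal gain against DMSO.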
Chain of Estrogen receptor (Homo sapiens) (P03372 whole entry, looked up, the tested form may be a part): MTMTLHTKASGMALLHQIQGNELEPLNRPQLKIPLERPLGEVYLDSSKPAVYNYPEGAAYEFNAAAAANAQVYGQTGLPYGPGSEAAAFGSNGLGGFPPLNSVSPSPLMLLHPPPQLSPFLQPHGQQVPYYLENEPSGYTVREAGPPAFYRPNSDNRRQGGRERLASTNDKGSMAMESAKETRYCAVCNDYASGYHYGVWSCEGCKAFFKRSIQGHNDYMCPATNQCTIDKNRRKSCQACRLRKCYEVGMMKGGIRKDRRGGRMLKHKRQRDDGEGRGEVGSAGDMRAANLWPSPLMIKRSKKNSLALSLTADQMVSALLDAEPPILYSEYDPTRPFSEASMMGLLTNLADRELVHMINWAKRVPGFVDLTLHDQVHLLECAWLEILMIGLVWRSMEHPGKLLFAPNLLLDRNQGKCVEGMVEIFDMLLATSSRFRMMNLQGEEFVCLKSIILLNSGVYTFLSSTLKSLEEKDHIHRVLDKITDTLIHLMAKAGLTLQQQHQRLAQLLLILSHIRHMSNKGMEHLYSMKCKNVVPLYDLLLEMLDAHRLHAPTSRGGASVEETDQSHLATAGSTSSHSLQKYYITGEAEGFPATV

Test [3] has the same target. Nature of the test: OT_ER_ERaERa_0480: Odyssey Thera (OT) 8-hour HEK293T Protein-Complementation Assay for Estrogen Receptor-alpha/-alpha Homodimer (AID 2283351).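 Further: rise in fluorescence from reassembled reporter fragments on ERα LBD homodimer in nucleus or whole cell.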 In a few lines:
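HEK293T cells stably expressing a PCA pair of ER alpha LBD (residues 310-547) were dosed for 8 hours. The gain in fluorescence intensity, nuclear for agonists and whole-cell for antagonists, was measured by laser scanning cytometry against DMSO vehicle.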

Test [4] addresses bovine Estrogen Receptor (ER), ESR1 (gene 407238) (UniProt P49884). Nature of the test: NVS_NR_bER: NovaScreen (NVS) Nuclear Receptor Binding Assay for bovine Estrogen Receptor (ER) (AID 2283345).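 Further: actives lower the bound radioligand count which means they displace the ER ligand.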 In a few lines:
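Cell-free radioligand binding with bovine uterine membrane extracts, read 18 hours after dosing by scintillation counting. Loss of signal versus DMSO baseline indicates displacement. Primary screen run in duplicate at 25 uM, actives followed in concentration series.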

Test [5] deals with chimpanzee Androgen Receptor (AR), AR (gene 747460) (UniProt O97775). The experiment in a line: NVS_NR_cAR: NovaScreen (NVS) Nuclear Receptor Binding Assay for chimpanzee Androgen Receptor (AR) (AID 2283346).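 Further: a loss of bound radioligand signal versus DMSO counts as binding.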 In a few lines: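 Radioligand binding to chimpanzee AR expressed in Sf9/Sf21 cells, cell-free, measured 72 h after dosing by lysate-based scintillation counting. Loss of signal vs DMSO; initial duplicate screen at 25 uM, actives retested in concentration series.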
Chain of chimpanzee Androgen Receptor (AR), AR (gene 747460) (O97775 whole entry, looked up): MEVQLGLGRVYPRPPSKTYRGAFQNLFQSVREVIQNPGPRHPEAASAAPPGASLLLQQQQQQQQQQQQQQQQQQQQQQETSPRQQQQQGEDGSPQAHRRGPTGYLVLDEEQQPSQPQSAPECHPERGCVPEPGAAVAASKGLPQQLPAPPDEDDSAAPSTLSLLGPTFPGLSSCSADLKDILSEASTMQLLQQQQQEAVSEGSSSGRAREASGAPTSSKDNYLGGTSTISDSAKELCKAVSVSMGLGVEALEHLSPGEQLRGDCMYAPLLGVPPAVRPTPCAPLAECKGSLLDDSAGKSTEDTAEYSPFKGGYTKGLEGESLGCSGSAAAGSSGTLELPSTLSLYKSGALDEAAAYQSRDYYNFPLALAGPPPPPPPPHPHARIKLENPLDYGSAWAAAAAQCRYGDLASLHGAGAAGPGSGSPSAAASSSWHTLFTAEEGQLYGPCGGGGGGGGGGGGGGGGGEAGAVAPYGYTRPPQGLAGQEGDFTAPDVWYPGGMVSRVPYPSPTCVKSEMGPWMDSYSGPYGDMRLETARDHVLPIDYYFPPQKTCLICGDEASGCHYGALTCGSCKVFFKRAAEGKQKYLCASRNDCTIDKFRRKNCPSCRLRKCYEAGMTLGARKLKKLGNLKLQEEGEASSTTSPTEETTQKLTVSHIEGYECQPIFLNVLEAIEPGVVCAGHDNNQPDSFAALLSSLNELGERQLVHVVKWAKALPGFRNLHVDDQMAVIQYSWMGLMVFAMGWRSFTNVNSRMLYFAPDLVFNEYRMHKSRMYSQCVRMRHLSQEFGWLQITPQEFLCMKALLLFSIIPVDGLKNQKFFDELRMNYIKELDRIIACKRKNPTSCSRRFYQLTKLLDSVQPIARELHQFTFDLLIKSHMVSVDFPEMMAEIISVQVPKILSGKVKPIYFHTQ

The target of test [6] is Estrogen receptor (Homo sapiens) (UniProt P03372). The experiment in a line: NVS_NR_hER: NovaScreen (NVS) Nuclear Receptor Binding Assay for human Estrogen Receptor (ER) (AID 2283348). In a few lines:
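MCF7-derived receptor extract, radiolabelled ligand, competitive displacement. Read: scintillation counts at 18 h. DMSO = negative control/baseline. Primary 25 uM duplicate; follow-up concentration–response.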

The target in test [7] is Small conductance calcium-activated potassium channel protein 1 (Rattus norvegicus) (UniProt P70606). The experiment in a line: NVS_IC_rKCaCh: NovaScreen (NVS) Ion Channel Assay for rat Potassium Channel, Ca2+ Act., VI (KCaCh) (AID 2283336). In a few lines:
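Filter-based scintillation counting of radioligand bound to rat forebrain membrane preparations, measured 1 h after compound addition. Primary screen used 25 uM in duplicate, with concentration-response follow-up; signal decrease relative to DMSO marks activity.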

For test [8], the target named is human Constitutive Androstane Receptor (CAR), NR1I3 (gene 9970) (UniProt Q14994). Nature of the test: NVS_NR_hCAR_Antagonist: NovaScreen (NVS) Nuclear Receptor Binding Assay for human Constitutive Androstane Receptor Antagonism (CAR) (AID 2283344). In a few lines:
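Single 25 uM duplicate primary screen, with concentration-series follow-up on actives. Cell-free binding format run in antagonist mode, TR-FRET signal taken 1 h post-dose; activity is signal loss relative to DMSO.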

Test [9] concerns the target Estrogen receptor (Homo sapiens) + Estrogen receptor beta (Homo sapiens) (UniProt P03372+Q92731). Nature of the test: OT_ER_ERaERb_0480: Odyssey Thera (OT) 8-hour HEK293T Protein-Complementation Assay for Estrogen Receptor-alpha/-beta Heterodimer (AID 2283352). In a few lines: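 Increase in mean fluorescence intensity, measured by laser scanning plate cytometry, reported ER-alpha/ER-beta LBD complementation in HEK293T cells after 8 h chemical exposure. DMSO served as baseline; basal signal is low, punctate and cytoplasmic.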

The target of test [10] is Androgen Receptor/SRC-1 Co-activator, AR (gene 367) (UniProt P10275). Nature of the test: OT_AR_ARSRC1_0960: Odyssey Thera (OT) 16-hour HEK293T Protein-Complementation Assay for Androgen Receptor/SRC-1 Co-activator (AID 2283353).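 Further: actives raise the signal above DMSO so potency reflects increased AR and SRC-1 complex.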 In a few lines:
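Endpoint is gain-of-signal N/C fluorescence ratio in the 488 nm channel versus DMSO, from at least 400 cells per image, measured 16 h post-dosing. Cells: HEK293T stably carrying split-Venus AR/SRC-1 complementation constructs.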

Test [11] addresses Voltage-gated inwardly rectifying potassium channel KCNH2 (Homo sapiens) (UniProt Q12809). Nature of the test: NVS_IC_hKhERGCh: NovaScreen (NVS) Ion Channel Assay for human Potassium Channel ERG (KhERGCh) (AID 2283333). In a few lines: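 Membranes from CHO cells expressing human ERG; displacement of radioligand measured by filtration and scintillation after 0.75 h. Single-concentration duplicate screen at 25 uM, then concentration-response for actives; DMSO baseline.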

In test [12] the target is Glutamate receptor ionotropic, kainate 1 (Rattus norvegicus) (UniProt P22756). The experiment in a line: NVS_IC_rKAR: NovaScreen (NVS) Ion Channel Assay for rat Kainic Acid Receptors (KAR) (AID 2283334; active means hit-call score of the fitted dose curve at least 0.9, where 1 is the maximum; inactive means score below 0.9). In a few lines: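 Rat forebrain membrane preparation incubated 1 h with radioligand and test chemical; bound signal read by filtration and scintillation. Single-concentration screen at 25 uM, then concentration series to 50 uM maximum.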

The nature of test [13]: NVS_IC_rCaBTZCHL: NovaScreen (NVS) Ion Channel Assay for Calcium Channel, Type L, Benzothiazepine Site (CaBTZCHL) (AID 2283337). In a few lines:
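Rat cortical membrane preparation incubated 1.5 h with compound and benzothiazepine-site radioligand; loss of filter-bound counts versus DMSO marks displacement. Initial duplicate testing at 25 uM, actives followed up in concentration series.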

Test [14] concerns guinea pig Histamine Receptor (H2), gene 100729734. The experiment in a line: NVS_GPCR_gH2: NovaScreen (NVS) G Protein-Coupled Receptor Assay for guinea pig Histamine Receptor (H2) (AID 2283342). In a few lines:
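Guinea pig striatal membrane preparation with specific radioligand; bound counts measured by filtration and scintillation 1 h post-dosing, DMSO as baseline. Chemicals passing a 25 uM duplicate screen were titrated to a 50 uM maximum.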

In the next test the test system is NCBI gene 100848466. Nature of the test: NVS_NR_bPR: NovaScreen (NVS) Nuclear Receptor Binding Assay for bovine Progextron Receptor (PR) (AID 2283343).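 On AC50: actives lower bound radioligand signal below DMSO meaning displacement of the label.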 In a few lines:
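Scintillation counts of bound radioligand were read 18 hours after chemical addition to membranes extracted from bovine uterus. Displacement was scored as loss of signal relative to DMSO controls. Screening began at 25 uM in duplicate.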

Test [15] concerns the target rat Glycine Receptor, Strychnine-sensitive (GlyRStrySens), Glra1 (gene 25674) (UniProt P07727). The experiment in a line: NVS_LGIC_rGlyRStrySens: NovaScreen (NVS) Ligand-Gated Ion Channel Assay for rat Glycine Receptor, Strychnine-sensitive (GlyRStrySens) (AID 2283341). In a few lines: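 Radioligand displacement on rat spinal cord membranes, 1 hr, filter scintillation read-out. Single-concentration duplicate screen at 25 uM; chemicals meeting threshold (e.g., 30% inhibition) rerun in concentration-response up to 50 uM. Loss of binding fitted versus DMSO.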

Test [16] has as its target rat Peripheral-type Benzodiazepine Receptor (PBR), Tspo (gene 24230) (UniProt P16257). Nature of the test: NVS_MP_rPBR: NovaScreen (NVS) Membrane Protein Assay for rat Peripheral-type Benzodiazepine Receptor (PBR) (AID 2283335). In a few lines:
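Competitive displacement of specific radioligand from rat kidney membrane PBR, read by filtration and scintillation after 1 h. Compounds first tested at 25 uM in duplicate, then in concentration series; signal loss relative to DMSO.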

Test [17] has as its target rat Glutamate, MK-801 Agonist Site (GluNMDA_MK801), Grin1 (gene 24408) (UniProt P35439). Nature of the test: NVS_LGIC_rGluNMDA_MK801_Agonist: NovaScreen (NVS) Ligand-Gated Ion Channel Assay for rat Glutamate, MK-801 Agonist Site (GluNMDA_MK801) (AID 2283340). In a few lines: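 Rat forebrain membrane preparation; MK-801-site radioligand binding read by filtration and scintillation after 1.5 h. Single-point 25 uM duplicate screen, followed by singleton concentration series to 50 uM max; DMSO baseline.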

Chain of bovine Estrogen Receptor (ER), ESR1 (gene 407238) (P49884 whole entry, looked up): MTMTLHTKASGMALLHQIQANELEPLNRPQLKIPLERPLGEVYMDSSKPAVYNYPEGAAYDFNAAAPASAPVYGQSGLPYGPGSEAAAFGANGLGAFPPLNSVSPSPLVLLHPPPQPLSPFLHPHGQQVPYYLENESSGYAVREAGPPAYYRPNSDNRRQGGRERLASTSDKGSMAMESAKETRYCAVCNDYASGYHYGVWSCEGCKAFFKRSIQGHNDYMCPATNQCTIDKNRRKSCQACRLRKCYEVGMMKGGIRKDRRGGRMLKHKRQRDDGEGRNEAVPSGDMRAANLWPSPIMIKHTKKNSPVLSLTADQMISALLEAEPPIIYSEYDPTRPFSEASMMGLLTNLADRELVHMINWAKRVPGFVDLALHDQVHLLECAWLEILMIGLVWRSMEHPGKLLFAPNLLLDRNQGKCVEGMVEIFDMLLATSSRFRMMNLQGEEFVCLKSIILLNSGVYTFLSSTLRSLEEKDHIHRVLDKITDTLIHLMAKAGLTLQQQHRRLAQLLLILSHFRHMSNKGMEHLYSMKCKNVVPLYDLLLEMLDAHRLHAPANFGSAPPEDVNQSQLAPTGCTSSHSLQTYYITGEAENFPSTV
Chain of Estrogen receptor (Homo sapiens) + Estrogen receptor beta (Homo sapiens) (P03372 whole entry, looked up, the tested form may be a part): as the sequence (P03372 whole entry, looked up, the tested form may be a part) above
Chain of Estrogen receptor (Homo sapiens) + Estrogen receptor beta (Homo sapiens) (Q92731 whole entry, looked up, the tested form may be a part): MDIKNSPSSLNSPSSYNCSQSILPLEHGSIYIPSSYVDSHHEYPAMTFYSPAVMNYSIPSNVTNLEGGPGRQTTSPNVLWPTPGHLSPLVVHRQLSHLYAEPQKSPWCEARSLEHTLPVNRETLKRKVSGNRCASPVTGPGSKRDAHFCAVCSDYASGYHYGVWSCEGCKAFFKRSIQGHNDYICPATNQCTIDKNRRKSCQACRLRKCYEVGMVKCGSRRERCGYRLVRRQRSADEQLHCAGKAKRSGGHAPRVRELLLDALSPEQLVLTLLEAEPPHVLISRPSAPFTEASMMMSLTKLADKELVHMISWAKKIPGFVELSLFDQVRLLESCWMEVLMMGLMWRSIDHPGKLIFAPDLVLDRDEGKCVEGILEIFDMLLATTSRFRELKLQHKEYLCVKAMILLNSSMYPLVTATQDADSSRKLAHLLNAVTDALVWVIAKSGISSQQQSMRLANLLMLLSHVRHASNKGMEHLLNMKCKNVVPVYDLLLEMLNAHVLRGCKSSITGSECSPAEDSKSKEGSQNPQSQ
Chain of Voltage-gated inwardly rectifying potassium channel KCNH2 (Homo sapiens) (Q12809 whole entry, looked up): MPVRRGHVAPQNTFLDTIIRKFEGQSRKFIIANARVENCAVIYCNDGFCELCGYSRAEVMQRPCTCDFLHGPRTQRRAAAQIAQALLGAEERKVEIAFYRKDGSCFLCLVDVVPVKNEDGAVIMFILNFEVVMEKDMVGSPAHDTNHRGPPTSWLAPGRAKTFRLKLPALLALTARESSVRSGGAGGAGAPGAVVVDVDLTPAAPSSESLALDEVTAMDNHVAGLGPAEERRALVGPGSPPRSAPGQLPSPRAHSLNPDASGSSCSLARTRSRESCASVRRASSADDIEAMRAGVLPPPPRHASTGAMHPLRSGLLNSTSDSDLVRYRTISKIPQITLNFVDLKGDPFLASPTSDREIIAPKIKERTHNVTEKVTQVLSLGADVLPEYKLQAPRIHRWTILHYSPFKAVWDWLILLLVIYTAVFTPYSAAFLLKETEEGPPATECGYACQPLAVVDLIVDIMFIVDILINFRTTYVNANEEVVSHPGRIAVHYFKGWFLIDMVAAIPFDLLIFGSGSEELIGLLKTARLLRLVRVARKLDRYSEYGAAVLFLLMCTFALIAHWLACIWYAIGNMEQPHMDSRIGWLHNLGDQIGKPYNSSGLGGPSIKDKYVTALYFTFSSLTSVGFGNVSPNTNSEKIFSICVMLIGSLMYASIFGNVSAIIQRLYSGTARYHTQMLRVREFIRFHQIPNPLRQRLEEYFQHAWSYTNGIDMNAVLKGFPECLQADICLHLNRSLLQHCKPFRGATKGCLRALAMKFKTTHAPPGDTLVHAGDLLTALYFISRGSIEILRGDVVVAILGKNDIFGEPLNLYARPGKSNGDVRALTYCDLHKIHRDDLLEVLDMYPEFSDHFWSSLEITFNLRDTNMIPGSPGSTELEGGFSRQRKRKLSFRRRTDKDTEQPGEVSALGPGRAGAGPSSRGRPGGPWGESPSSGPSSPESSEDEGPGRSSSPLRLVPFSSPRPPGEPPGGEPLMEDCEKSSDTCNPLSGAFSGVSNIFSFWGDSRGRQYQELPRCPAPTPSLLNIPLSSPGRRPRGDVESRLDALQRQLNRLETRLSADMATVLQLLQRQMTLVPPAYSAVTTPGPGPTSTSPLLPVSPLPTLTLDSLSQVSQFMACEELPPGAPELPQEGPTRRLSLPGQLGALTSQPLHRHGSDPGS
Chain of human Constitutive Androstane Receptor (CAR), NR1I3 (gene 9970) (Q14994 whole entry, looked up): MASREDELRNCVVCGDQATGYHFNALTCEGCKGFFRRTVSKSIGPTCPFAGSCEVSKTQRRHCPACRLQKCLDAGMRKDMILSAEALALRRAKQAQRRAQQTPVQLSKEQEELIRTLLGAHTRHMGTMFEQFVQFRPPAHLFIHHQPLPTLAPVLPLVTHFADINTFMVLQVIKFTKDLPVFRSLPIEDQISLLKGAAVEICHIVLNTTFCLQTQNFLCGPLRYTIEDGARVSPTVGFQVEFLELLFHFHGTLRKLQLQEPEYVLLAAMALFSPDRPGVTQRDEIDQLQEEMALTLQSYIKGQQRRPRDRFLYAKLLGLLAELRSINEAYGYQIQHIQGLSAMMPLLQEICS
Chain of rat Peripheral-type Benzodiazepine Receptor (PBR), Tspo (gene 24230) (P16257 whole entry, looked up): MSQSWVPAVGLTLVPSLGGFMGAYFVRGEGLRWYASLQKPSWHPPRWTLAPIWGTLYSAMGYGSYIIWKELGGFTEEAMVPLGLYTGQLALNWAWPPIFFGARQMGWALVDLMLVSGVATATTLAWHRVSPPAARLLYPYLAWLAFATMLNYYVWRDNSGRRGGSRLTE

In the case of `OC(Cn1cncn1)(Cn1cncn1)c1ccc(F)cc1F`, the compound was classed as inactive in test [1], in test [2] and in test [3].
What is called AC50 is the midpoint of the concentration-response curve, whichever way the signal moves. In the case of `C[C@]12C=CC(=O)C=C1CC[C@H]1[C@@H]3C[C@@H](O)[C@](O)(C(=O)CO)[C@@]3(C)C[C@H](O)[C@@]12F`, the result in test [4], in test [2] and in [3] was inactive. For the same compound, the results for the AC50 in test [5] and in test [6] were 32.6 µM (active) and 38.3 µM (active), respectively.
Turning to `COS(C)(=O)=O`, the result in [4], in test [6], in [2] and in test [3] was inactive.
With `Cc1nc(-c2ccccn2)ncc1C(=O)Nn1cc(C)c2cc(F)ccc21`, the outcome in [7], in test [8], in [2], in [3], in test [9] and in test [10] was inactive.
Regarding `O=S(=O)(O)c1ccc(N=Nc2c(O)ccc3cc(S(=O)(=O)O)ccc23)cc1`, the AC50 in test [11] was 12.3 µM (active). The result in test [12], in [2] and in test [3] was inactive.
In the case of `Cc1nccn1-c1ccc(Sc2cccc(C3(C(N)=O)CCOCC3)c2)cc1`, the outcome in test [13], in test [14], in test [2], in [3] and in test [9] was inactive. Also, the AC50 with NCBI gene 100848466 is 7.1 µM (active).
In the case of `CCCCN1C(=O)[C@@H]([C@H](O)C2CCCCC2)NC(=O)C12CCN(Cc1ccc(Oc3ccc(C(=O)O)cc3)cc1)CC2`, the compound was classed as inactive in test [11], in test [2], in test [3] and in test [9].
`O=C(O)c1ccc2c(c1)nc(C(=O)NC1CCN(C3CC3)CC1)n2Cc1cc(-c2ccc(Cl)s2)on1`: the compound was called inactive in test [8], in [2], in test [3] and in test [9].
As for `CCCCCCCC1CCC(=O)O1` (centres undefined), the compound was called inactive in test [15], in test [2], in [3] and in test [9].
For the compound `O=c1[nH]cnc2c1ncn2[C@H]1CC[C@@H](CO)O1`, the result in [8], in [2] and in [3] was inactive.
On to `CC(C)C(=O)Nc1ccc([N+](=O)[O-])c(C(F)(F)F)c1`, for which, in test [16], the concentration at half-maximal activity (AC50) was 4.95 µM (active). Also, the outcome (in test [13]; in the test with NCBI gene 100848466; in [6]; in test [2]; in [3]; in test [9]) was inactive.
For the compound `c1ccc(C(O[C@@H]2CCCN(CCc3ccc4c(c3)OCO4)C2)c2ccccc2)cc1`, the compound was classed as inactive in test [11], in test [16], in test [17], in test [4], in test [5] and in test [6]. For the same compound, the result in test [3] was inactive. Moreover, the AC50 is 428 nM (active) in [13], 337 nM (active) in [14], 68.3 µM (active) in test [2] and 31.5 µM (active) in test [9].
Take `COc1cc(C(C)C)c2c(c1)S(=O)(=O)N(COc1cc(=O)n3cccc(OCCN4CCCCC4)c3n1)C2=O`: the results for the half-maximal activity concentration (AC50) in test [13], in test [14] and in test [10] were 3140 nM (active), 3130 nM (active) and 10.6 µM (active), respectively. Besides, the result in [6], in [2] and in [3] was inactive.
In the case of `CC1(C)C(=O)N(Cl)C(=O)N1Cl`, the result in [7] and in [2] was inactive.
